Screening data deposited in PubChem BioAssay by National Center for Advancing Translational Sciences (NCATS).
Methyltransferases: Primary Screen for Target Class Profiling of Small Molecule Inhibitors of Methyltransferases. purified enzyme, MTase-Glo SAH luminescence; hits give low values. calls only at 40 µM. 25,000 tested, 3.9% active. AID 1745853, 2022; call rule not given here
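Each enzyme was reacted with SAM and its substrate, with compounds tested once at 40 uM; SAH formed was read by MTase-Glo luminescence.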
Calls only; 0 = inactive; + = active, no number; ! = a repeat was not active. Many of the other results were omitted from the sample, so hits are more common in it than they were.

SMILES	Methyltransferases
Cc1cc(N2CCOCC2)ccc1Nc1nc(NC2CCCCC2)c2[nH]cnc2n1	+
CC(=O)NCCCCn1c2c(c3ccccc31)C(=O)NCC2	+
CC(C)NC(=O)Cn1nc2n(Cc3ccccc3)c(=O)c3ccc(C(=O)NC(C)C)cc3n2c1=O	0
CCCn1c(=O)c2ccccc2n2c(=O)n(CC(=O)Nc3ccc(C)cc3C)nc12	0
O=C(OC[C@H]1O[C@H](O[C@]2(CO)O[C@H](CO)[C@@H](O)[C@@H]2O)[C@H](O)[C@@H](O)[C@@H]1O)c1ccc(O)cc1	0
COc1ccc(N2C(=O)c3cc4ccccc4n3CC2(C)C(=O)NCCC(C)C)c(OC)c1 (stereo not given)	0
COC(=O)c1ncn2c1C(=O)N(C(C)c1ccccc1)C(C)(C(=O)NC1CCCCCC1)C2 (stereo not given)	0
CC(=O)Nc1c2n(c3ccc(F)cc13)CC(C)(C(=O)NCCC(C)C)N(CCc1ccccc1)C2=O (stereo not given)	0
C=C1CC2OC(=O)C(COC)C2C(OC(=O)/C(C)=C\C)CC2(C)OC1=CC2=O (stereo not given)	0
CC(C)(O)c1ccccc1CC[C@@H](SCC1(CC(=O)O)CC1)c1cccc(/C=C/c2ccc3ccc(Cl)cc3n2)c1	+
Cc1ccccc1CN1C(=O)c2cc3sccc3n2CC1(C)C(=O)NC1CCC(C)CC1 (stereo not given)	0
COc1ccccc1Nc1ncc2c(n1)CN(C(=O)c1cc3ccccc3n1C)CCN2	0
Cc1ccc(CCNC(=O)c2cc3n(n2)CC(C)(C(=O)NCc2ccc(C)cc2)N(C)C3=O)cc1 (stereo not given)	0
CC1CCC(NC(=O)C2(C)Cn3c(cc4occc43)C(=O)N2CC(C)c2ccccc2)CC1 (stereo not given)	0
C[C@]1(C2CCCC2)Cc2cc(OCC(=O)O)c(Cl)c(Cl)c2C1=O	+
CCCn1cc(C(=O)N2C[C@@H](N(C)C)[C@H](c3ccc(C)cc3)C2)c(C)n1	0
CCOC(=O)c1cc2n(n1)CC(C)(C(=O)NCCCOC)N(c1ccc(OC)cc1)C2=O (stereo not given)	0
C=Cc1ccc(Cn2nc3n(Cc4ccc(C)cc4)c(=O)c4ccccc4n3c2=O)cc1	0
CCc1cc2c(cc3n2CC(C)(C(=O)NC2CCCCC2)N(CCN(C)C2CCCCC2)C3=O)s1 (stereo not given)	0
CCCN1C(=O)c2c(C(=O)NCCc3ccccc3)ncn2CC1(C)C(=O)NCc1ccc(OC)cc1 (stereo not given)	0
CCCOc1ccc(CN2C(=O)c3cc4occc4n3CC2(C)C(=O)NC2CCCCC2)cc1 (stereo not given)	0
CC(=O)NC1CCN(C(=O)c2coc(COc3cccc(C(F)(F)F)c3)n2)C1 (stereo not given)	0
C=CC(=O)Nc1ccc2ncnc(Nc3cccc(Br)c3)c2c1	+
CC(C)CCNC(=O)C1(C)Cn2nc(C(=O)NCc3ccccc3Br)cc2C(=O)N1C (stereo not given)	0
CC[C@H](C)C(=O)O[C@H]1CCC=C2C=C[C@H](C)[C@H](CC[C@@H]3C[C@@H](O)CC(=O)O3)[C@H]21	+
SMILES	Methyltransferases
CC(=O)Oc1ccc(C2Nc3ccc4ccccc4c3C3C=CCC32)c(OC(C)=O)c1 (stereo not given)	0
Cc1noc(C)c1-c1cc(-c2ccncc2)cn2cncc12	0
OC[C@H]1O[C@@H](n2cnc3c(NC4CCCCC4)ncnc32)[C@H](O)[C@@H]1O	0
CCC(C)NC(=O)c1ccc2c(=O)n(CC(C)C)c3nn(CC(=O)Nc4ccc(C)cc4)c(=O)n3c2c1 (stereo not given)	0
CN1C(=O)c2cc(C(=O)NCCN3CCCC3)nn2CC1(C)C(=O)NC1CCCCC1 (stereo not given)	0
CC1(C(=O)NC2CCCC2)Cn2c(nc3ccccc32)C(=O)N1Cc1cccnc1 (stereo not given)	0
CCc1cc2c(cc3n2CC(C)(C(=O)NC2CCCCCC2)N(c2cccc(OC)c2)C3=O)s1 (stereo not given)	0
Cc1ccc(CNC(=O)C2(C)Cc3ccccc3C(=O)N2Cc2cc(F)cc(F)c2)cc1 (stereo not given)	0
CCCn1c(=O)c2ccc(C(=O)NCC(C)C)cc2n2c(SCC(=O)c3ccc(OC)cc3)nnc12	0
CC(CCc1ccccc1)NC(=O)CCn1ccc2cc(S(=O)(=O)N3CCCC3)ccc21 (stereo not given)	0
COc1cc(N2CCOCC2)ccc1Nc1ncc(F)c(Nc2ccccc2NS(C)(=O)=O)n1	+
C=Cc1ccc(Cn2nc3n(CCc4ccccc4)c(=O)c4ccccc4n3c2=O)cc1	0
C=CCn1c(=O)c2ccc(C(=O)NC(C)C)cc2n2c(=O)n(CC(=O)NC3CCCCC3)nc12	0
CC(=O)Nc1c2n(c3ccc(F)cc13)CC(C)(C(=O)NC1CCCCC1)N(Cc1ccco1)C2=O (stereo not given)	0
CC(C)OCCCNC(=O)CCc1nnc2n(CCCOC(C)C)c(=O)c3ccccc3n12	0
CC1CCN(S(=O)(=O)c2ccc3c(ccn3CC(=O)NCCc3cccs3)c2)CC1	0
Cc1cc(=O)oc2cc(NC(=O)[C@H](CCC(=O)O)NC(=O)[C@H](CC(C)C)NC(=O)[C@H](CC(C)C)NC(=O)OCc3ccccc3)ccc12	+
C=C[C@H]1[C@H](O[C@@H]2O[C@H](CO)[C@@H](O)[C@H](O)[C@H]2O)OC=C(C(=O)OC)[C@H]1C/C=C(/C=O)[C@@H]1C(C(=O)OC)=CO[C@@H](O[C@@H]2O[C@H](CO)[C@@H](O)[C@H](O)[C@H]2O)[C@@H]1C=C	+
Cc1ccc(C)c(C(=O)Cn2nc3n(C(C)C)c(=O)c4ccc(C(=O)NC5CCCCC5)cc4n3c2=O)c1	0
CCc1ccc(-c2cc3n(n2)CC(C)(C(=O)NC2CCCCC2)N(CCN2CCOCC2)C3=O)cc1 (stereo not given)	0
CC(CN1C(=O)c2cc3occc3n2CC1(C)C(=O)NC1CCCC(C)C1C)c1ccccc1 (stereo not given)	0
CC(C)CNC(=O)c1ccc2c(=O)n(C)c3nn(CC(=O)NCc4ccccc4Cl)c(=O)n3c2c1	0
CCOc1ccccc1CN1C(=O)c2cc(-c3cccs3)nn2CC1(C)C(=O)NC1CCCCC1 (stereo not given)	0
COc1ccccc1N1CCN(C(=O)Cn2c(=O)n3nc(C)nc3c3ccccc32)CC1	0
COc1ccc(CN2C(=O)c3cc(-c4ccccc4)nn3CC2(C)C(=O)NCc2ccccc2)cc1OC (stereo not given)	0
SMILES	Methyltransferases
CCC(C)NC(=O)c1ccc2c(=O)n(Cc3ccccc3)c3nn(Cc4ccccc4Cl)c(=O)n3c2c1 (stereo not given)	0
O=c1c2ccccc2n2c(-c3ccc(Cl)cc3)nnc2n1Cc1ccc(F)cc1	0
COc1cccc(CN2C(=O)c3nc4ccccc4n3CC2(C)C(=O)NC2CCCC(C)C2C)c1 (stereo not given)	0
COc1ccc(NS(=O)(=O)c2cc3[nH]c(=O)[nH]c3cc2C)c(OC)c1	0
C/C=C/c1ccc2oc(-c3ccc(O)c(OC)c3)c(C)c2c1	0
Cc1ccc(CN2CCC(CNc3cc(C4CC(O)C4)ncn3)CC2)o1 (stereo not given)	0
CCCn1c(=O)c2ccc(C(=O)NC(C)C)cc2n2c(=O)n(CC(=O)NCc3ccc(Cl)cc3)nc12	0
CCCn1c(=O)c2ccc(C(=O)NC(C)C)cc2n2c(SCC(=O)Nc3cccc(Cl)c3)nnc12	0
